# DUSP3 inh: VHR1 phosphatase inhibitors, primary screen, biochemical, absorbance, uHTS; Dual specificity protein phosphatase 3 (Homo sapiens), P51452; recombinant VHR phosphatase, pNPP absorbance; inhibition, % at 13.3 µM; 290,000 compounds, 0.52% hits; AID 1654, 2009; in the data active = inhibition above about 50%
# Target sequence (P51452 whole entry, looked up): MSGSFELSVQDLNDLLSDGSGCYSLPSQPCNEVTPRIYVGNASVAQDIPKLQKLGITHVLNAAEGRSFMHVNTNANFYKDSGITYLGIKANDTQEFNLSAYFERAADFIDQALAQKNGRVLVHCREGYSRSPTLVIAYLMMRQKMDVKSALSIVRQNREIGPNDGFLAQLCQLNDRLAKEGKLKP
# BoNT-F LC inh: BoNT/F light chain protease inhibitors, primary screen, biochemical, flow cytometry, MLPCN library; Botulinum neurotoxin type F light chain protease (Clostridium botulinum); Multiplex microsphere protease cleavage assay; inhibition, % at 10 µM; 360,000 compounds, 0.22% hits; AID 588497, 2011; in the data active = inhibition above about 35%, passing the limit was not always enough; inconclusive = no clear call, values can overlap the other calls; note: plate controls were buffer without enzyme for full effect and enzyme alone for no effect
# BoNT-A LC inh2: BoNT/A light chain protease inhibitors, primary screen, biochemical, flow cytometry, MLPCN library; Botulinum neurotoxin type A light chain protease (Clostridium botulinum A str. ATCC 3502); multiplex microsphere protease substrate cleavage; inhibition, % at 10 µM; 360,000 compounds, 0.17% hits; AID 588499, 2011; note: plate controls were buffer without enzyme for full effect and enzyme alone for no effect
# Autofluor counter: counter-screen for toxin protease inhibitors: compound fluorescence; compound autofluorescence counterscreen, microsphere flow cytometry; stronger effect = higher value; fluorescence intensity (concentration not given with the values); 360,000 compounds, 3.1% hits; AID 624483; in the data active = fluorescence intensity above about 16000; inconclusive = no clear call, values can overlap the other calls
# Anthrax LF prot: Bacillus anthracis LF protease inhibitors, primary screen, biochemical, multiplex microsphere, MLPCN library. multiplex microsphere protease cleavage assay. 360,000 compounds, 0.12% hits. inhibition, % at 10 µM; note: plate controls were buffer without enzyme for full effect and enzyme alone for no effect
# 3CLpro inhibitor: SARS-CoV 3CLpro protease inhibitors, primary screen, biochemical, quenched FRET | AID 1706, 2009 | inhibition, % at 6 µM | recombinant SARS-CoV 3CLpro, quenched FRET peptide cleavage | Replicase polyprotein 1ab (Severe acute respiratory syndrome coronavirus), P0C6X7 | 290,000 compounds, 0.14% hits; in the data active = inhibition above about 12%
# * hit, by the source's call; ? = inconclusive; . = no result shown. Most compounds without a hit are left out; they make up all but 3.9% or so of the library. Cut-off read from the data, not from the text of the source, unless noted: active = inhibition above about 30%; inconclusive = no clear call, values can overlap the other calls; inactive = below that.
SMILES,DUSP3 inh,BoNT-F LC inh,BoNT-A LC inh2,Autofluor counter,Anthrax LF prot,3CLpro inhibitor
S=C(Nc1ccccc1)N1CCn2c(nc3ccccc32)C1,-3,-2,0,2541,2,-4
CN(C)CCCNCCCNC(=O)/C(=N\O)c1ccccn1,13,-3,?,22814*,0,0
FC(F)(F)c1cccc(CN2CCN(c3ncccn3)CC2)c1,.,2,0,4407,-10,.
CC(=O)Nc1ccccc1C(=O)OCC(=O)c1ccc2ccccc2c1,10,-1,1,9706,4,4
COc1cccc(NC(=O)NCCCSC2CCCCC2)c1,10,-4,-2,21430*,-3,-2
Cc1ccc(Cl)cc1N1CCN(C(=O)c2ccc3c(c2)CCN3S(C)(=O)=O)CC1,57*,3,1,4074,-7,-3
COc1ccc2c(c1)CCc1c(C(=O)N(C)c3ccccc3)noc1-2,54*,0,-1,4239,-4,-3
CCOc1ccc(N(CC(=O)Nc2ccccc2Cl)S(C)(=O)=O)cc1,59*,0,0,3438,-5,1
O=C(c1cc2ncc(Br)cn2n1)N1CCOCC1,2,0,?,24596*,1,4
COc1cccc(NS(=O)(=O)c2ccc(S(=O)(=O)N3CCOCC3)cc2)c1,17,-6,-3,17066*,-2,1
COc1ccc(NC(=S)Nc2nc(CC(=O)Nc3ccccc3OC)cs2)cc1,26,3,0,8941,-6,9
CCOc1cc(CN2CCN(c3cccc(C(F)(F)F)c3)CC2)ccc1OC,23,4,0,5706,8,3
CCOc1ccc(-n2c(=O)cc(N3CCN(c4ccccc4)CC3)[nH]c2=O)cc1,20,1,1,21972*,-4,1
COc1ccc(C(=O)CSc2nnc(Cc3ccccc3)o2)cc1,2,6,0,5554,-6,2
CCn1ncc(Br)c1C(=O)Nc1cc([N+](=O)[O-])ccc1C,7,-6,0,2597,0,-6
Cc1nnc2ccc(N3CCC4(CC3)OCCO4)nn12,2,2,?,23146*,-1,-2
Cc1cnc(C(=O)OCc2ccc(Br)cc2F)cn1,58*,4,2,5747,0,-2
COc1ccc(C(OC(=O)c2c(C)noc2C)C(=O)NC2CCCC2)cc1 (configuration not stated),18,-1,0,19678*,0,-1
CCCN1CCN(C(=O)c2cn(CC(C)C)c(=O)c3cc(OC)c(OC)cc23)CC1,-7,1,2,9308,8,-3
O=C(NC1CCCCC1)N1CCC(c2nc3ccc(Cl)cc3[nH]2)CC1,-4,-1,-1,16224*,-5,3
COc1cc(C(=O)O)ccc1OCc1c(C)noc1C,-2,-2,-1,21283*,0,-1
COc1cc(/C=N/NC(=O)c2cccc(C(=O)N/N=C/c3ccc(O)c(OC)c3)n2)ccc1O,.,11,-3,3725,-4,-3
O=C(NCCN1CCN(c2ccccc2F)CC1)c1ccc2nc3ccccc3c(=O)n2c1,9,2,0,3827,-2,0
CCn1cc([N+](=O)[O-])c(C(=O)Nc2c(C)nn(Cc3c(F)c(F)c(F)c(F)c3F)c2C)n1,12,4,4,20974*,0,-1
COc1ccc2[nH]c(=O)c(C(c3nnnn3C3CCCCC3)N3CCN(C)CC3)cc2c1 (configuration not stated),-12,2,0,9789,5,-2
SMILES,DUSP3 inh,BoNT-F LC inh,BoNT-A LC inh2,Autofluor counter,Anthrax LF prot,3CLpro inhibitor
Cc1cccc(CC(=O)N2CCCC2)c1,-20,?,-1,4067,3,0
CCOC(=O)c1c(C)[nH]c(C)c1C(=O)COC(=O)[C@@H](NC(=O)c1ccccc1OCC)C(C)C,2,-3,-2,23944*,-4,-1
Cc1c(C(=O)NCc2ccccc2C(F)(F)F)sc(=O)n1Cc1ccc(F)cc1,.,1,0,5462,0,.
CCN(CC)CCNC(=O)/C(=N\O)c1ccccn1,4,-3,0,3970,-5,4
CCC(C(=O)NC1CCCC1)N(C(=O)Cn1nnc(-c2ccc(C)cc2)n1)C1CCCC1 (configuration not stated),.,2,1,3169,-5,-3
O=C(NCc1ccccn1)c1cc(Cl)ccc1OCc1ccccc1,24,-6,-1,6489,4,2
COc1ccccc1CNC(=O)c1cc(-c2ccccc2)n(Cc2cc(C)no2)n1,.,-2,0,2799,2,.
COc1cccc(-n2c(SC)nnc2-c2cnccn2)c1,8,6,6,20539*,-9,5
COCCn1c(N)c(S(=O)(=O)c2cccs2)c2nc3ccccc3nc21,-19,-6,2,9865,-5,-4
O=C(O)C1C2C=CC(C2)C1C(=O)N1CCOCC1 (configuration not stated),2,1,0,12793,2,-1
CC(=O)c1cc(-c2ccccc2)n(CC(=O)N2CCC(C)CC2)c1C,18,-4,?,17028*,0,4
Cc1cccc2c1OCC/C2=N\NC(=O)COc1ccccc1Cl,-6,0,1,22273*,1,2
CC1CN(CC(O)c2ccc(Br)cc2)CCO1 (configuration not stated),.,0,0,2979,1,.
C/C(=N\OC(=O)c1ccc(Cl)cc1)c1nccs1,20,-5,-2,24861*,-2,7
COc1ccc(CNC(=O)C2CC(c3ccc(F)cc3)=NO2)cc1 (configuration not stated),21,2,1,22739*,-1,0
CCOC(=O)c1[nH]c(C)c(/C(O)=C2\C(=O)C(=O)N(CCN(C)C)C2c2cccc(OC)c2OC)c1C (configuration not stated),-26,3,3,18747*,-4,-2
CN(CCC#N)S(=O)(=O)c1cc2c3c(c1)CCN3C(=O)CC2,-31,-3,-1,5534,-2,0
CCOC(=O)C1CCN(C(=O)c2cccnc2Cl)CC1,4,-1,0,20039*,-2,-3
COC(=O)C1=C(C)N(Cc2ccc(OC)cc2)C(=O)C1,27,-3,-2,20549*,-6,-3

# High-throughput results from PubChem BioAssay.
